Laboratory results reported in paper PMC7862700, “An all-to-all approach to the identification of sequence-specific readers for epigenetic DNA modifications on cytosine”.

How the values were obtained:
Assay in all cases: DAPPL (digital affinity profiling via proximity ligation, sequencing); 10 mM Tris-HCl pH 7.5, 50 mM NaCl, 1 mM DTT, 4% glycerol, room temperature, 30 min; GST-TFs on glutathione beads, 16-mer random dsDNA library, 0.1% formaldehyde crosslink after washing; high values mean tight binding
[1] = target: T1, FLI1 (Homo sapiens, UniProt Q01543 1-452); settings: protein: recombinant; tags: N-terminal GST; dsDNA, one strand shown
T1 sequence: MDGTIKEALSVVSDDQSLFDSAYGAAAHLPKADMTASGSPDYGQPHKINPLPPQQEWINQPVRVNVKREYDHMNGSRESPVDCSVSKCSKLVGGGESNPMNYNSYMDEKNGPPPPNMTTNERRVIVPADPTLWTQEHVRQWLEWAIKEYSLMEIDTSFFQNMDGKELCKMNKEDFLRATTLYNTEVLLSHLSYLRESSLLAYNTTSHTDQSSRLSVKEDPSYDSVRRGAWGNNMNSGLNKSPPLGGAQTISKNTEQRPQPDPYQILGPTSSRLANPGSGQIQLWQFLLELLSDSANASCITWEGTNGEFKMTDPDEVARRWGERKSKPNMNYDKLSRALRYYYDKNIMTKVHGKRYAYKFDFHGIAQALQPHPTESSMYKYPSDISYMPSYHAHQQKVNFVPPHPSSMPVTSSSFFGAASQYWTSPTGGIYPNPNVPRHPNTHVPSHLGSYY
Method in brief: (§1)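 Sequencing on an Illumina NextSeq500 followed washing, crosslinking with 0.1% formaldehyde, proximity ligation (BsaI/T4 ligase, 1 h, 37 °C) and PCR amplification of pools that had been incubated for 30 min at room temperature with 200 nmole of a random double-stranded 16-mer DNA library in Tris/NaCl/DTT/glycerol buffer. Each pool held DNA-barcoded human transcription factors, expressed in yeast as GST fusions and captured on glutathione beads, plus a tag-only sample. Binding signal is a hexamer's read frequency for a factor divided by its frequency in the tag-only sample.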

[2] = target: T2, ELK1 (Homo sapiens, UniProt P19419 1-428); settings: protein: recombinant; tags: N-terminal GST; dsDNA, one strand shown
T2 sequence: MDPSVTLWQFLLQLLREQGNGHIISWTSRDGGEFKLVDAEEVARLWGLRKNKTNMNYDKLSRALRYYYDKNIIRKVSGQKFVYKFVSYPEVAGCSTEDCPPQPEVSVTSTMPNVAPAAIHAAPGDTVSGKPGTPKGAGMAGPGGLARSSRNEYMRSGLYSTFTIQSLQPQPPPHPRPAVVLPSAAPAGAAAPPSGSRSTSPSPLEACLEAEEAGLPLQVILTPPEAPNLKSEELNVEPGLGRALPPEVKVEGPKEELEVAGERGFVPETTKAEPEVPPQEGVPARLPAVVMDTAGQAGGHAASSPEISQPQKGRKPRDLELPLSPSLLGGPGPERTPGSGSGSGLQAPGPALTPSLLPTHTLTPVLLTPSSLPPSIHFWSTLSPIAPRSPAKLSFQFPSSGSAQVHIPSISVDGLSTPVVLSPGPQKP
Method in brief: as §1

[3] = target: T3, GABPA (Homo sapiens, UniProt Q06546 1-454); settings: protein: recombinant; tags: N-terminal GST; dsDNA, one strand shown
T3 sequence: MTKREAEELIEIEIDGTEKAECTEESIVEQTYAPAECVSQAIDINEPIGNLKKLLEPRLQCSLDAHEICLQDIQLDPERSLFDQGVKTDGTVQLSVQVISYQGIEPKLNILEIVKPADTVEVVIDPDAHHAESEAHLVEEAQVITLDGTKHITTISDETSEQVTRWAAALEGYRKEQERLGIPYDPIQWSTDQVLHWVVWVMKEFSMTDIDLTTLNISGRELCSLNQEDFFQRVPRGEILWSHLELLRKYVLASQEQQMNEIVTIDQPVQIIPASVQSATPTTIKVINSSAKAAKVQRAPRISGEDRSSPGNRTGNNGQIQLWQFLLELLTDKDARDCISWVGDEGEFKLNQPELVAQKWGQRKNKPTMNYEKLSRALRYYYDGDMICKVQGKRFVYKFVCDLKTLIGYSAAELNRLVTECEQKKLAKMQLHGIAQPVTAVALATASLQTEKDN
Method in brief: as §1

[4] = target: T4, ERG (Homo sapiens, UniProt P11308 1-479); settings: protein: recombinant; tags: N-terminal GST; dsDNA, one strand shown
T4 sequence: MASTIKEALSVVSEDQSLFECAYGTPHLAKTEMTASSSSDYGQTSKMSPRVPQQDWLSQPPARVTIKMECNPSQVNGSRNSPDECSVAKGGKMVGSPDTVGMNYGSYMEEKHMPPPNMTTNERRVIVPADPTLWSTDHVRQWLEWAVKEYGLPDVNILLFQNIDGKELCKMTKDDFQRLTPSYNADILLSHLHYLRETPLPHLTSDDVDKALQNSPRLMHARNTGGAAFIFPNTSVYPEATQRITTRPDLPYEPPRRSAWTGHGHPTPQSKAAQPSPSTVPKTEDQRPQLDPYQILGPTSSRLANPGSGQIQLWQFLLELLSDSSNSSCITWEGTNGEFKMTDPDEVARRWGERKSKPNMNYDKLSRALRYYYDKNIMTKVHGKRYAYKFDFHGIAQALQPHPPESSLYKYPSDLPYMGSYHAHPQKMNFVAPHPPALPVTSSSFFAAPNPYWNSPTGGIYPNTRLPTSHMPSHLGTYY
Method in brief: as §1

[5] = target: ELF1 (Homo sapiens, UniProt P32519 1-619); settings: protein: recombinant; tags: N-terminal GST; dsDNA, one strand shown
Chain of ELF1 (P32519 whole entry): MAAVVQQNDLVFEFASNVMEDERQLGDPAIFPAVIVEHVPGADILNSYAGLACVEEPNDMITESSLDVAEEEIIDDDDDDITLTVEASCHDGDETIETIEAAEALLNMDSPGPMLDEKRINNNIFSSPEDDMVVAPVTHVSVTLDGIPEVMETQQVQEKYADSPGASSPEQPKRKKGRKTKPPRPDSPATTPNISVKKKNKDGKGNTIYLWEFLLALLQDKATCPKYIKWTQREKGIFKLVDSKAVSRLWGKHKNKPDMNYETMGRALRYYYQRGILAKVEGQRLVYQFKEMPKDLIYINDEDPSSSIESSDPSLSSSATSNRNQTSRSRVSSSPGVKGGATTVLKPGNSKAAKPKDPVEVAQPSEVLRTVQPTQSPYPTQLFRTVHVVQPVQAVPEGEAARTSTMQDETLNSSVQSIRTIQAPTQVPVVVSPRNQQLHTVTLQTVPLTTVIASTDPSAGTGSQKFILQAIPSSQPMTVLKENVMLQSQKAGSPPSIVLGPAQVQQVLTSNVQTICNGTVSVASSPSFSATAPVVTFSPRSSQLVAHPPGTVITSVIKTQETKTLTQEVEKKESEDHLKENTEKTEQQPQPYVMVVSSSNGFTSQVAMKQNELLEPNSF
Method in brief: as §1

[6] = target: T5, EHF (Homo sapiens, UniProt Q9NZC4 1-300); settings: protein: recombinant; tags: N-terminal GST; dsDNA, one strand shown
T5 sequence: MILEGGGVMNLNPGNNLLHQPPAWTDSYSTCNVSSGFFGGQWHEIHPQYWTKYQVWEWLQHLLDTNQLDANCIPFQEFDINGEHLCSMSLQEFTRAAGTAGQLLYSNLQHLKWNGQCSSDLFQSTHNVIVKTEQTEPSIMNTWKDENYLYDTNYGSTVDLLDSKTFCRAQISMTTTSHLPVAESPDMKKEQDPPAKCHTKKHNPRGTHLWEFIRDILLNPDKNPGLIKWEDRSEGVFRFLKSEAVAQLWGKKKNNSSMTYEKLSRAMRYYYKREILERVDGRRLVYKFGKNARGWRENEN
Method in brief: as §1

[7] = target: SPI1 (Homo sapiens, UniProt P17947 1-270); settings: protein: recombinant; tags: N-terminal GST; dsDNA, one strand shown
Method in brief: as §1

[8] = target: SPIB (Homo sapiens, UniProt Q01892 1-262); settings: protein: recombinant; tags: N-terminal GST; dsDNA, one strand shown
Chain of SPIB (Q01892 whole entry): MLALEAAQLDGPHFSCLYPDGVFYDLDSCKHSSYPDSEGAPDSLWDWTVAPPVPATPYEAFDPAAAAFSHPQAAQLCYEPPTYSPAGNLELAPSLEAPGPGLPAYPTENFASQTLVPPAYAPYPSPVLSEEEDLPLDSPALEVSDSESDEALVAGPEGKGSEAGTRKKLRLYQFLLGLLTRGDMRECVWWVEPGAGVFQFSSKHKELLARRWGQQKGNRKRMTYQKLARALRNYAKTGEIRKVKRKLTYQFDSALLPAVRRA
Method in brief: as §1

[9] = target: T6, ELK3 (Homo sapiens, UniProt P41970 1-407); settings: protein: recombinant; tags: N-terminal GST; dsDNA, one strand shown
T6 sequence: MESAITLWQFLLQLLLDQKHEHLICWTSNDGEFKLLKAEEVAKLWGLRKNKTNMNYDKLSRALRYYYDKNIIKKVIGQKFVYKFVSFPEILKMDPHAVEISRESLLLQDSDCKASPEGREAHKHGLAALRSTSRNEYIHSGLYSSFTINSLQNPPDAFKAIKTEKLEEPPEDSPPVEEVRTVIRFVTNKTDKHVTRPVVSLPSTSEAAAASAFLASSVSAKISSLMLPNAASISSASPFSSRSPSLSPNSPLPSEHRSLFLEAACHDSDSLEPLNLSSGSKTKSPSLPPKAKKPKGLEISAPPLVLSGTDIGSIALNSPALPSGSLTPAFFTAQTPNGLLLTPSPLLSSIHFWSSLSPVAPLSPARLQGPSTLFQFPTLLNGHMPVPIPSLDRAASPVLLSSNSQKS
Method in brief: as §1

[10] = target: T7, FEV (Homo sapiens, UniProt Q99581 1-238); settings: protein: recombinant; tags: N-terminal GST; dsDNA, one strand shown
T7 sequence: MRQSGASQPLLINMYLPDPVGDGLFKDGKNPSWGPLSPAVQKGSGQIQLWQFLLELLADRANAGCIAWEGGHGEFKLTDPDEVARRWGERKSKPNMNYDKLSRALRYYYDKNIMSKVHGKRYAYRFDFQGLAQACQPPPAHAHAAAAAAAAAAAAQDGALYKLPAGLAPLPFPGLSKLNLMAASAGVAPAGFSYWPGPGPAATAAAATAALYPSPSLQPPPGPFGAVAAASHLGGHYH
Method in brief: as §1

[11] = target: ETV5 (Homo sapiens, UniProt P41161 1-510); settings: protein: recombinant; tags: N-terminal GST; dsDNA, one strand shown
Chain of ETV5 (P41161 whole entry): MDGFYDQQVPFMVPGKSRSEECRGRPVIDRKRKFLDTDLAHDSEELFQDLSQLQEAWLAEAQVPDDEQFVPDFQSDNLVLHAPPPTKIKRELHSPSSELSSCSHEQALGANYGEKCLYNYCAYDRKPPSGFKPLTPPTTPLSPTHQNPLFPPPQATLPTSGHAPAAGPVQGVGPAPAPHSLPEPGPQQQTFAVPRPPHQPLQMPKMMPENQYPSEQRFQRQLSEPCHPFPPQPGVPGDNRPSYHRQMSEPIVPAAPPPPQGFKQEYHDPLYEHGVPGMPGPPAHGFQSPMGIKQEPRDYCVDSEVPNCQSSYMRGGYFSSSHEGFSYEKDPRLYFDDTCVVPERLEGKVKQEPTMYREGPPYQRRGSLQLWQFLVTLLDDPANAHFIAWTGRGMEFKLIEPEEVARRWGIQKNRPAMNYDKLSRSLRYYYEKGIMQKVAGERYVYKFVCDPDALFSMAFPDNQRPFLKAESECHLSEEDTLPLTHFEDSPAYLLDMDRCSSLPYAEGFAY
Method in brief: as §1

[12] = target: HSF1 (Homo sapiens, UniProt Q00613 1-529); settings: protein: recombinant; tags: N-terminal GST; chain copies: 3; dsDNA, one strand shown
Chain of HSF1 (Q00613 whole entry): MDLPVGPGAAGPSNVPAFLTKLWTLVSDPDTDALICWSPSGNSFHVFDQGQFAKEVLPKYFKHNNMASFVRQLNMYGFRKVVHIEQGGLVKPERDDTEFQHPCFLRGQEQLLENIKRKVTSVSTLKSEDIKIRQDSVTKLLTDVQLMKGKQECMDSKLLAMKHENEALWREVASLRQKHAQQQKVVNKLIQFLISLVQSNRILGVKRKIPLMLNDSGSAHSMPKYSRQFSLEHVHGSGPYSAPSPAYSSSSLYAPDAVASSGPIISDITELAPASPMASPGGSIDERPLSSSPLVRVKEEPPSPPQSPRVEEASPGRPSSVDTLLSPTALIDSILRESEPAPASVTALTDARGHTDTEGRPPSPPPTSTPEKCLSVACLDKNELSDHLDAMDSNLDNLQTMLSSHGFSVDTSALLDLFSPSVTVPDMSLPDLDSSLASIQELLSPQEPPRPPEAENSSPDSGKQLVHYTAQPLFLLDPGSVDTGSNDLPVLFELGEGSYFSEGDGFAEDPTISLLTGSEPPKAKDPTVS
Method in brief: as §1

[13] = target: T8, SPIC (Homo sapiens, UniProt Q8N5J4 1-248); settings: protein: recombinant; tags: N-terminal GST; dsDNA, one strand shown
T8 sequence: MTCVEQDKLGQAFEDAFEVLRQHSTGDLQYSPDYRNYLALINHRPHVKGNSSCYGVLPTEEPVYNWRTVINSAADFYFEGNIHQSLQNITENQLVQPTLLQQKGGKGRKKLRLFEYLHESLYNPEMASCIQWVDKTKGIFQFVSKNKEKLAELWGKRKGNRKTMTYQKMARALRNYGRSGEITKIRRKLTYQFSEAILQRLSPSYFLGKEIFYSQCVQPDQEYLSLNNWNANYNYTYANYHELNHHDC
Method in brief: as §1

[14] = target: ELF4 (Homo sapiens, UniProt Q99607 1-663); settings: protein: recombinant; tags: N-terminal GST; dsDNA, one strand shown
Chain of ELF4 (Q99607 whole entry): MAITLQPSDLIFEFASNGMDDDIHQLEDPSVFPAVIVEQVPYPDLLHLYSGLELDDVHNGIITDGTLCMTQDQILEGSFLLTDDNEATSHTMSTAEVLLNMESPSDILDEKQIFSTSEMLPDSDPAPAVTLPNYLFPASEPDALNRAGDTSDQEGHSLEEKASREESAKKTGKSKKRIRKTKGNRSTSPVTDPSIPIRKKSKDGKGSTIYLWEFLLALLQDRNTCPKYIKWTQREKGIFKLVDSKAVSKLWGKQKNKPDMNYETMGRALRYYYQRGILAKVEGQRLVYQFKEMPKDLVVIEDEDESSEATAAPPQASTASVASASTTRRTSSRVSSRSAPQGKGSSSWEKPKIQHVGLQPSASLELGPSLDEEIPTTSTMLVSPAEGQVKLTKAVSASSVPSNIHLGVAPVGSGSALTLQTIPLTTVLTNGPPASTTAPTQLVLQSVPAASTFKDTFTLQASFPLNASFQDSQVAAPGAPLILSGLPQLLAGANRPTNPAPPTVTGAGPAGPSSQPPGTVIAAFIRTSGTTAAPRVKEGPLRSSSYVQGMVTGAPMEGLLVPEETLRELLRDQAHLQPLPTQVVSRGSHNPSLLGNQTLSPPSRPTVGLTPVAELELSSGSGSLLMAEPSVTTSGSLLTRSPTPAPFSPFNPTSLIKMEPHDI
Method in brief: as §1

[15] = target: T9, ELK4 (Homo sapiens, UniProt P28324-2 1-405); settings: protein: recombinant; tags: N-terminal GST; dsDNA, one strand shown
T9 sequence: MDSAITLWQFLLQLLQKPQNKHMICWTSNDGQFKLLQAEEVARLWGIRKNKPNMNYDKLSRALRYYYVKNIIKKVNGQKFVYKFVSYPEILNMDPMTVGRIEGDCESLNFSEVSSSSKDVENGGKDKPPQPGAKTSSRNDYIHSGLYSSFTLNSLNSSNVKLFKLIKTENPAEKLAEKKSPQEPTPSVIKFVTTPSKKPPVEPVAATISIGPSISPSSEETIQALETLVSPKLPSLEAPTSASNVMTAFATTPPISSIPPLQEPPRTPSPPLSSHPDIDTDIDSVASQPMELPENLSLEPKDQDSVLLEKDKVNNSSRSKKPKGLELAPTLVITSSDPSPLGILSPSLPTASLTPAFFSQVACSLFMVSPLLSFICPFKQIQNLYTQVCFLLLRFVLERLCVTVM
Method in brief: as §1

[16] = target: T10, ETV2 (Homo sapiens, UniProt O00321 1-342); settings: protein: recombinant; tags: N-terminal GST; dsDNA, one strand shown
T10 sequence: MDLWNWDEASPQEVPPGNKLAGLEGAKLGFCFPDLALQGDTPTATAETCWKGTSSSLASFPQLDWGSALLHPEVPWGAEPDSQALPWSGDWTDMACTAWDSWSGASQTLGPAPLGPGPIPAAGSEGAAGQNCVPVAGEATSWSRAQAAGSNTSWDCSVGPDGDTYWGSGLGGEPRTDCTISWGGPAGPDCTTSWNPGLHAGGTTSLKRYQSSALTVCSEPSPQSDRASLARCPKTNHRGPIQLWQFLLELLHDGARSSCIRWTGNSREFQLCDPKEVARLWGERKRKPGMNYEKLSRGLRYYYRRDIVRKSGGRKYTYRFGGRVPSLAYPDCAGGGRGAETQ
Method in brief: as §1

[17] = target: T11, ELF3 (Homo sapiens, UniProt P78545 1-371); settings: protein: recombinant; tags: N-terminal GST; dsDNA, one strand shown
T11 sequence: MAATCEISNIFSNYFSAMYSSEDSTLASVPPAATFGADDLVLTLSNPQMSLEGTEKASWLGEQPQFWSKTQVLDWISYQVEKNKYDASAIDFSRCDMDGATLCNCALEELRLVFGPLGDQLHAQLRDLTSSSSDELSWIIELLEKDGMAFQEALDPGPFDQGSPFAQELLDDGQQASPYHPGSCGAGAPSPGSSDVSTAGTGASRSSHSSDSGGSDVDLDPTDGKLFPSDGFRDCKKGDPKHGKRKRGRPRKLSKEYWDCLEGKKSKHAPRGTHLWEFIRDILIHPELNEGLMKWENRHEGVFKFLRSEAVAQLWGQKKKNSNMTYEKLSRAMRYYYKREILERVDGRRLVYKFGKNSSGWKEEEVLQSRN
Method in brief: as §1

[18] = target: CRX (Homo sapiens, UniProt O43186 1-299); settings: protein: recombinant; tags: N-terminal GST; dsDNA, one strand shown
Chain of CRX (O43186 whole entry): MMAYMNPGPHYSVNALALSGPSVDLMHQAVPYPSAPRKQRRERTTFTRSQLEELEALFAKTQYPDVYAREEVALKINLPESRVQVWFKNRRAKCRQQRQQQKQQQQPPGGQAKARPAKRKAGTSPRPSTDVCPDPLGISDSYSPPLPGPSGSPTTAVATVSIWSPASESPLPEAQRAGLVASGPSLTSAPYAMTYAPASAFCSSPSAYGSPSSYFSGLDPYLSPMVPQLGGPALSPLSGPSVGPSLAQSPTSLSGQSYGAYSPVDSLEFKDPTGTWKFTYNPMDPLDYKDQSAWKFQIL
Method in brief: as §1

[19] = target: ETV1 (Homo sapiens, UniProt P50549 1-477); settings: protein: recombinant; tags: N-terminal GST; dsDNA, one strand shown
Chain of ETV1 (P50549 whole entry): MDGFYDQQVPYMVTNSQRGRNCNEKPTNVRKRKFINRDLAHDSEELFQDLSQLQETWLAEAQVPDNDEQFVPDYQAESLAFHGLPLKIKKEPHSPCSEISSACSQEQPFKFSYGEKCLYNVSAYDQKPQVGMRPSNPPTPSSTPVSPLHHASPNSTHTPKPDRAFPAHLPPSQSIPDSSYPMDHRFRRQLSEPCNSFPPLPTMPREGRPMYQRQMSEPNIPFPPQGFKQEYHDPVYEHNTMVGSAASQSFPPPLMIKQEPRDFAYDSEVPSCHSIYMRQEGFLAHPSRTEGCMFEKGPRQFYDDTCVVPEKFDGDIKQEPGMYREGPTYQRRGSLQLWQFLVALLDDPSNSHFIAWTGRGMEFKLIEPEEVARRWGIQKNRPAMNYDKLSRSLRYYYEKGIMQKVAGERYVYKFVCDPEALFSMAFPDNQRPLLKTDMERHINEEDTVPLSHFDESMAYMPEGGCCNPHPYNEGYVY
Method in brief: as §1

Sequence: AACTAG
- binding signal [1]: 1.06 fold enrichment (6-mer frequency, TF over GST control)
- binding signal [2]: 1.15 fold enrichment (6-mer frequency, TF over GST control)
- binding signal [3]: 1.22 fold enrichment (6-mer frequency, TF over GST control)
- binding signal [4]: 1.21 fold enrichment (6-mer frequency, TF over GST control)
- binding signal [5]: 1.16 fold enrichment (6-mer frequency, TF over GST control)
- binding signal [6]: 1.12 fold enrichment (6-mer frequency, TF over GST control)
- binding signal [7]: 1.11 fold enrichment (6-mer frequency, TF over GST control)
- binding signal [8]: 1.07 fold enrichment (6-mer frequency, TF over GST control)
- binding signal [9]: 1.11 fold enrichment (6-mer frequency, TF over GST control)
- binding signal [10]: 1.14 fold enrichment (6-mer frequency, TF over GST control)
- binding signal [11]: 1.15 fold enrichment (6-mer frequency, TF over GST control)
- binding signal [12]: 1.37 fold enrichment (6-mer frequency, TF over GST control)
- binding signal [13]: 1.2 fold enrichment (6-mer frequency, TF over GST control)
- binding signal [14]: 1.19 fold enrichment (6-mer frequency, TF over GST control)
- binding signal [15]: 1.02 fold enrichment (6-mer frequency, TF over GST control)
- binding signal [16]: 1.35 fold enrichment (6-mer frequency, TF over GST control)
- binding signal [17]: 1.1 fold enrichment (6-mer frequency, TF over GST control)
- binding signal [18]: 1.11 fold enrichment (6-mer frequency, TF over GST control)
- binding signal [19]: 1.15 fold enrichment (6-mer frequency, TF over GST control)
